Data from PubChem BioAssay AID1478 (National Center for Advancing Translational Sciences (NCATS), 2009).
Screen size: about 200,000 compounds; about 860 (0.43%) were called active. The call rests on the fitted dose curve; in most records, active means well fitted inhibition curve with a large enough effect; inconclusive means small, poorly fitted or top-dose-only effect; inactive means flat fitted curve, though single readings scatter. For the sample, actives were picked, then their nearest neighbours and some compounds at random.

Molecular target: Cruzipain (Trypanosoma cruzi) (UniProt P25779)
Sequence (P25779 123-467 limits assumed): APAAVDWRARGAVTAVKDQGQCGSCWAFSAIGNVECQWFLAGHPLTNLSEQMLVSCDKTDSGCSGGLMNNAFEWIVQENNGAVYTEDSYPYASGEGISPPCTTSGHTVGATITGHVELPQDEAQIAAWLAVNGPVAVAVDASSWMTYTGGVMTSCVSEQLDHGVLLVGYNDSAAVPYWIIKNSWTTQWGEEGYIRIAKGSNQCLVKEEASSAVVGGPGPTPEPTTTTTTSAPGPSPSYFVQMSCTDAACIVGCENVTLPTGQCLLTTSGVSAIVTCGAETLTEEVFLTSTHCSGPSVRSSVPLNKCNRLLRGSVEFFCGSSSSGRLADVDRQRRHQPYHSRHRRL
Test: qHTS Assay for Promiscuous and Specific Inhibitors of Cruzain (with detergent); further: nearly all actives have a fitted effect of over 40% in size;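 on max response, negative = inhibition: plate controls were neutral wells for no effect and buffer without enzyme for full effect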
Details: purified cruzain, Z-FR-AMC fluorescence, 0.01% Triton
Procedure, shortened: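 Read-out: AMC fluorescence (360 nm excitation, 450 nm emission), four reads over 2 min, first-to-third difference used. Conditions: cruzain 1.5 nM, Z-FR-AMC 2 uM, pH 5.5 acetate, 5 mM DTT, 0.01% Triton X-100.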
Potency means the concentration at half of the fitted maximal effect.

SMILES	max response, negative = inhibition	Potency
CC(C)C[C@H](NC(=O)[C@@H]1O[C@H]1C(=O)O)C(=O)NCCCCN=C(N)N	–	0.0562 µM (active)
COc1ccc(Cl)cc1NC(=O)Cn1c(=O)c2ccccc2n2nncc12	-4.81% (inactive)	–
CNc1nc(SC)nc(N(C#N)CC(=O)OC)n1	–	17.8 µM (active)
O=C(NCc1ccccn1)c1cc(-c2ccccc2Cl)on1	-2.6% (inactive)	–
O=C(NCCN1CCN(Cc2ccccc2)CC1)c1cc2c(=O)[nH]c3ccccc3c2s1	-12.6% (inactive)	–
CC(C)Nc1nc(N(c2ccccc2)c2ccccc2)nc(-n2ccnc2)n1	1.14% (inactive)	–
CC(=O)c1c(O)c(C)c(O)c(Cc2c(O)c3c(c(C(=O)/C=C/c4ccccc4)c2O)OC(C)(C)C=C3)c1O	-22.4% (inactive)	–
O=C(NCc1ccccn1)c1ccc2nc(-c3ccco3)c(-c3ccco3)nc2c1	–	22.4 µM (active)
COc1cc(NC(=O)Nc2ccc(C)cc2)cc([N+](=O)[O-])c1	-3.61% (inactive)	–
CC(NC(=O)CCc1cn(Cc2ccccc2Cl)c2ccccc12)c1ccccc1 (centres undefined)	-2.02% (inactive)	–
CC(=O)c1cccc(Nc2ccc3cc(S(=O)(=O)N4CCC(C)CC4)ccc3n2)c1	-2.76% (inactive)	–
O=S(=O)(NCCc1nnc2ccc(SCc3ccc(Cl)cc3Cl)nn12)c1ccccc1	-7.61% (inactive)	–
COc1cc(NC(=S)NCCSc2ccc(C)cc2)cc(OC)c1	–	2 µM (active)
Cc1cccn2c(=O)c3cc(C(=O)NC(C)c4ccccc4)c(=N)n(CCCO)c3nc12 (centres undefined)	-22.8% (inactive)	–
O=C(CCOc1ccccc1)N(Cc1cccnc1)c1nc2ccc(Cl)cc2s1	-5.3% (inactive)	–
COc1ccc(Cn2c(=O)c3oc4ccccc4c3n(CC(=O)Nc3ccc(F)cc3F)c2=O)cc1	-0.479% (inactive)	–
Cc1cccc(N2CCN(C(=O)CCn3c(=O)c4cccn4c4cccnc43)CC2C)c1 (centres undefined)	-4.9% (inactive)	–
CCN(c1ncnc2c1cnn2-c1ccc(C)cc1)C1CCCCC1	1.62% (inactive)	–
NC(=S)N/N=C/c1coc2cc(Cl)ccc2c1=O	-8.88% (inactive)	–
COc1cc(NC(=O)CSc2nc3nc(C)c(Cc4ccc(C)cc4)c(C)n3n2)cc(OC)c1OC	-4.19% (inactive)	–
O=C(C1COc2ccccc2O1)N(Cc1cccnc1)c1nc2c(F)cc(F)cc2s1 (centres undefined)	-3.06% (inactive)	–
O=C(NCc1ccc2c(c1)CCN2C(=O)c1ccccc1)c1ccccc1	1.91% (inactive)	–
Cc1ccc(Cn2c(CNC(=O)Cc3cccc(C)c3)nc3cccnc32)cc1	-1.98% (inactive)	–
CCN(CC)CCNc1ncnc2c1cnn2-c1cc(Cl)ccc1C	0.243% (inactive)	–
